We go through 39 compounds from PubChem BioAssay (NCATS).

Results filed as inconclusive are left out. A number with no mark means an inactive call. The source made the active and inactive calls. The call rests on the fitted dose curve.
On the % scale 0 is the no-effect control and ±100 the full control effect.

Sequence of Atrial natriuretic peptide receptor 1 (Homo sapiens) (P16066 whole entry, looked up): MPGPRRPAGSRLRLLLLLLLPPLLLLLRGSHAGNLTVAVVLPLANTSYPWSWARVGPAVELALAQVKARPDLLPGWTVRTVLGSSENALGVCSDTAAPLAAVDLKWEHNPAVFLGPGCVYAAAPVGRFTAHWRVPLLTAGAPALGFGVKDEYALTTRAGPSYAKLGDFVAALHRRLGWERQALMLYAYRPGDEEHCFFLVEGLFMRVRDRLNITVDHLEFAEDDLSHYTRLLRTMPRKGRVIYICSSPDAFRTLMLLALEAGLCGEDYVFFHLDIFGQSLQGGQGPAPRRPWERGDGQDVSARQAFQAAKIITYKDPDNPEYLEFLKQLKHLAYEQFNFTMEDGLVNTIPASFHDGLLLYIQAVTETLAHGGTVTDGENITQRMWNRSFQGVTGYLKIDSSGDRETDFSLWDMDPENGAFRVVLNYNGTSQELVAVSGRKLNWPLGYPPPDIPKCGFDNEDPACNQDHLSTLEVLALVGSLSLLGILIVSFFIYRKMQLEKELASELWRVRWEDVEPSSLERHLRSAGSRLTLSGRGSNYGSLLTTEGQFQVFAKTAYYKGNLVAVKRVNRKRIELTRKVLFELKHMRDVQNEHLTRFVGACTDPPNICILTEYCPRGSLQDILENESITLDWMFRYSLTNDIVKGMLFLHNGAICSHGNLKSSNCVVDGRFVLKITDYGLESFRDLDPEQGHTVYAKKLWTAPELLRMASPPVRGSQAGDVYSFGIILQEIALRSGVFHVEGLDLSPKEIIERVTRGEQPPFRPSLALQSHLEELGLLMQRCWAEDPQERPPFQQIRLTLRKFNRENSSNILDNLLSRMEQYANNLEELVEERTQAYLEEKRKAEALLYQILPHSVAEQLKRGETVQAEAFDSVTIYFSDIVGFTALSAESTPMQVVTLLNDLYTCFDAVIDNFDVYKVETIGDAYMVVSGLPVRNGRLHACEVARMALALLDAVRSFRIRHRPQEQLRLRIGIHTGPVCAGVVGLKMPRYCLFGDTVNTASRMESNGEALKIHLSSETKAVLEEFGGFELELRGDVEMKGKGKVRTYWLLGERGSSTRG

The experiment has as its target Atrial natriuretic peptide receptor 1 (Homo sapiens) (UniProt P16066). The experiment can be described thus: Natriuretic polypeptide receptor (hNpr1) antagonism - Pilot CMLD screen (AID 1347052).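 Further: HEK293 cells with hNpr1 stimulated by hNppA peptide at 0.1 nM; cGMP level read as GloSensor luciferase luminescence after agonist stimulation.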 Conditions: HEK293 hNpr1 GloSensor cGMP luminescence, ANP-stimulated; series mostly up to 9.22 µM; activity change, negative = inhibition: at the top concentration.
As to `COC(=O)C12CC3(CCC4C5C(C(OCc6ccccc6)C41)C52)OCCO3` (centres undefined), the “activity change, negative = inhibition” value was -0.717%. Same read-out and setting: with `COc1ccc2c(c1)O[C@@H](c1cccc(C(F)(F)F)c1)[C@H](OC(=O)Nc1ccc(OC(F)F)cc1)C2=O` the figure was 7.49%; with `COC(=O)C1=C(C)C(=O)[C@]2(O)c3ccccc3N(C)[C@]12C`, 0.512%; with `CCC12C=C(C=Cc3ccccc3)C(CC)(C1)C(c1ccccc1)CC2=O` (centres undefined), -1.36%. Take `COC(=O)[C@@H]1[C@@H](c2ccccc2)NC(=O)N(Cc2ccccc2)[C@@H]1C`: the “activity change, negative = inhibition” value is 2.01%. `CC(C)=CCCC(C)=CCON=C1C[C@@H](O)[C@@H](O)[C@@H]2[C@H]3C(=O)N(Cc4ccc5c(c4)OCO5)C(=O)[C@@H]3CC[C@H]12`: the “activity change, negative = inhibition” value is 0.359%.

With `COC(=O)N1C(c2ccccc2)=Cc2ccccc2C1CC(C)=O` (centres undefined), the “activity change, negative = inhibition” value was -4.99%. On to `CCCCS(=O)(=O)N1CCc2nc(-c3ccccc3)c3c(c2C1)CO[C@@H](C)C3`, for which the “activity change, negative = inhibition” value is 14.2%. Consider `FC(F)(F)c1ccc(-c2nc(-c3ccccc3)oc2Nc2ccc3ccccc3c2)cc1`, for which the “activity change, negative = inhibition” value is 8.66%. On to `COC[C@@H](O)[C@H]1OCc2ccccc2[C@H]1C=Cc1ccccc1`, for which the “activity change, negative = inhibition” value is 0.929%. Regarding `C=CC[C@@]1(c2ccc(OC)cc2)Oc2ccccc2C2=NCCN=C21`, the “activity change, negative = inhibition” value is -2.13%.

`O=C(C=Cc1ccccc1)N1CCC[C@H]1CO`: the “activity change, negative = inhibition” value is -0.187%. On to `CCN(CC)CC(O)CN1CCCCc2nc(C)c(C)cc21` (centres undefined), for which the “activity change, negative = inhibition” value is 1.2%.

On to `CC1(C)O[C@H]2O[C@H]([C@H](O)CON=C3[C@H]4CCn5c(=O)n(-c6ccccc6)c(=O)n5[C@@H]4[C@H](O)[C@@H]4O[C@H]34)[C@H](O)[C@@H]2O1`, for which the “activity change, negative = inhibition” value was 0.131%.

As to `CCCCC1=CC2=CC(=O)C(C)(OC(=O)c3cnc4ccccc4n3)C(=O)C2=CO1` (centres undefined), the “activity change, negative = inhibition” value is 5.87%.

In the case of `COC(=O)CC=C[C@@H](C)[C@@H](C=NOC[C@@H](O)COCc1ccco1)NS(=O)(=O)c1ccc(C)cc1`, the “activity change, negative = inhibition” value is -0.365%. On the same count and under the same terms, with `COc1ccc2c(c1)C(=O)[C@@H](OC(=O)NCCc1ccc(OC)c(OC)c1)[C@H](c1ccc(OC)c(Br)c1)O2` the figure was 13.9%; with `CC(CCN1CCc2nc(-c3ccccc3)c(-c3ccccc3)cc2C1)=NOC[C@@H](O)COCc1ccco1`, 1.72%. The same measure, in the same setting: to `CC=CC(=O)C[C@H]1CC[C@@H](C)[C@@H](CCO)O1` belongs -23.7%; to `C=C(C(C)=O)C(O)c1ccccc1` (centres undefined), -1.76%; to `COC(=O)CCC(=O)OC1(C)C(=O)C=C2C=C(C3CC3)N(c3ccc(CO)cc3)C=C2C1=O` (centres undefined), -3.28%. Same read-out and setting: with `CCC(=O)C[C@@H](NC(=O)OC)c1ccc(F)cc1` the figure was -0.623%.

Take `C[C@H]1Cc2c(COc3ccccc3)nc3c(c2CO1)CN(C(=O)C1CC1)CC3`: the “activity change, negative = inhibition” value was 0.774%. As to `C=CCC(Nc1ccc(OC)cc1)(C(=O)OCC)c1ccccc1` (centres undefined), the “activity change, negative = inhibition” value was -4.6%. For `CCCCCCCc1cc2ccccc2c2c(C(=O)OC)c(C(=O)OC)c(C(=O)OC)n12`, the “activity change, negative = inhibition” value was -3.09%. Still for that read-out and setting: to `Cc1ccc2[nH]c3nc(CCCn4ccnc4-c4ccccc4)nnc3c2c1` belongs 12.2%. Turning to `CCCCC[C@]12Cc3cc(OC)c(OC)cc3[C@H](O1)c1c(cc(C)n(-c3ccccc3)c1=O)O2`, the Potency entry was “inactive”. For `CC(CCC(=O)OC[C@H]1O[C@H](C#Cc2ccccc2)C=C[C@H]1Oc1ccc(C)cc1)=NO[C@H](C)c1cn([C@H](CO)Cc2ccccc2)nn1`, the “activity change, negative = inhibition” value was -1.74%. `COC(=O)C1=C(C(=O)OC)[C@@H]2N(C)c3ccccc3[C@@]23CCC(=O)N(CCCOC(C)C)C3=N1`: the “activity change, negative = inhibition” value is -5.74%. Same read-out and setting: to `COC(=O)[C@H](COC(C)(C)C)NC(=O)O[C@@H]1C(=O)c2ccc(OC)cc2O[C@H]1c1cccc(C(F)(F)F)c1` belongs 10.4%; to `COC1=C[C@H](C(=O)NC2CCN(Cc3ccccc3)CC2)[C@@]2(C)Cc3ccccc3[C@@H]2CC1=O`, -1.58%. The same measure, in the same setting: to `COCCN1C(=O)CC[C@@]23C1=NC(C(=O)OC)=C(C(=O)OC)[C@@H]2N(CC=C(C)C)c1ccccc13` belongs 0.66%.

Turning to `C#CC[C@@]1(C(=O)OC)C=C[C@@H](C)[C@H](c2ccccc2Br)N1C(=O)C(F)(F)F`, the “activity change, negative = inhibition” value was 0.0057%. As to `COC(=O)C1(C(=O)OC)C[C@@H]2CON=C2[C@@H]1c1ccccc1`, the “activity change, negative = inhibition” value is -0.311%. In the case of `C[C@H](NC(=O)N1CCc2nc(-c3ccccc3)c3c(c2C1)CO[C@@H](C)C3)c1ccccc1`, the “activity change, negative = inhibition” value was 12.2%. Take `CC(C)CON=C1C[C@@H](O)[C@@H](O)[C@@H]2[C@H]3C(=O)N(Cc4ccc5c(c4)OCO5)C(=O)[C@@H]3CC[C@@H]12`: the “activity change, negative = inhibition” value is 1.36%. Take `COc1ccc2c(c1)CO[C@H]([C@H](O)CO)[C@H]2C=Cc1ccccc1`: the “activity change, negative = inhibition” value was -4.49%.

Turning to `COC(=O)C1=C(C(=O)OC)[C@@H]2N(CC=C(C)C)c3ccccc3[C@@]23CCC(=O)N(CCc2ccccn2)C3=N1`, the “activity change, negative = inhibition” value was 0.492%. Consider `CC(CCN1CCCc2nc(C)c(C)cc21)=NOC[C@@H](O)[C@H]1O[C@@H]2OC(C)(C)O[C@H]2[C@@H]1O`, for which the “activity change, negative = inhibition” value is 0.021%.
